Screening results: PubChem, National Center for Advancing Translational Sciences (NCATS)
Most compounds without a hit are left out; they make up all but 2.3% or so of the library.
HTT ATP protect = Huntington cell model cytoprotection by ATP luminescence. PC12 HTT-Q103 induced, cytoprotection, ATP luminescence, 40 h. Potency, µM (titrated, usually from 56.4 µM), for inactives: cytoprotection (ATP increase), hits mostly activators. actives 0.14% (n = 230,000); note: potency is the fitted concentration of half-maximal effect; % of control where 0% means no effect; nearly all actives have a fitted effect of over 45% in size
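Readout: ATPlite luminescence (ATP level). Model: stable PC12, inducible Htt exon1 Q103-GFP. Inducer: tebufenozide, 100 nM final. Compounds: dose series. No G418 in medium.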
JMJD2E inh = JMJD2E (human) inhibition; AID 2147; actives 1.6% (n = 230,000); JMJD2E catalytic domain, FDH-coupled NADH fluorescence (FDH is formaldehyde dehydrogenase); B2RXH2; Potency, µM (doses to about 57.1 µM), for the others: at the highest dose activity change, negative = inhibition, hits mostly inhibitors; active = well fitted inhibition curve with a large enough effect, not every such curve was filed as active; inconclusive = small, poorly fitted or top-dose-only effect, or another doubt; inactive = no such curve, though single readings can be large or run the other way;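 note: potency is the fitted concentration of half-maximal effect; 0% = wells with enzyme and -100% = buffer wells without enzyme; nearly all actives have a fitted effect of over 50% in size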
HTT aggregate = mutant huntingtin aggregation inhibition; PC12 HttQ103-GFP aggregates, Acumen cytometry, 40 h; Potency, µM (top dose mostly 46.1 µM), inactives show at the top dose activity change, negative = inhibition, actives largely listed as inhibitors; actives 1.1% (n = 220,000); note: potency is the fitted concentration of half-maximal effect; % is set by controls: 0 for no effect and ±100 for the full control effect; nearly all actives have a fitted effect of over 60% in size
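Steps: seed 1500 PC12 HTTQ103-GFP cells/well; add tebufenozide, 100 nM final; add compound titration; add ATPLite reagent; quantify GFP aggregates by laser scanning cytometry.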
FBPA coupling cs = coupling enzyme interference in Giardia aldolase counter-screen | AID 2472 | activity change, negative = inhibition, % at 58.2 µM, hits read low | actives 0.67% (n = 290,000) | coupling enzyme system counterscreen, AmpLite Red fluorescence; in the data active = activity change below about -30%; note: % is set by controls: 0 for no effect and ±100 for the full control effect
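First, compound is pin-transferred into glyceraldehyde-3-phosphate coupling-enzyme reagent at 57.5 uM final and held 10 min at RT. Next, substrate, coupling system and AmpLite Red are added. After 20 min RT, fluorescence (525/598 nm) is read.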
RGS12 GoLoco inh = RGS12 GoLoco-Gai1 interaction inhibition; P63096; actives 0.44% (n = 230,000); Gai1:RGS12 GoLoco peptide FP, rhodamine, 10 min; Potency, µM (top dose mostly 61.6 µM), for the others: top-dose activity, negative = inhibition, actives largely listed as inhibitors; AID 880; active = well fitted inhibition curve with a large enough effect, not every such curve was filed as active; inactive = no such curve, though single readings can be large or run the other way; note: potency is the fitted concentration of half-maximal effect; % is set by controls: 0 for no effect and ±100 for the full control effect; nearly all actives have a fitted effect of over 30% in size
VDR inh = inhibitors of human vitamin D receptor. VDR-SRC2-3 peptide fluorescence polarization, 2 h. P11473. actives 0.93% (n = 400,000). Potency, µM, for the others: max response, negative = inhibition, hits mostly inhibitors; note: potency is the fitted concentration of half-maximal effect; % is set by controls: 0 for no effect and ±100 for the full control effect
Target sequence (P11473 whole entry, looked up): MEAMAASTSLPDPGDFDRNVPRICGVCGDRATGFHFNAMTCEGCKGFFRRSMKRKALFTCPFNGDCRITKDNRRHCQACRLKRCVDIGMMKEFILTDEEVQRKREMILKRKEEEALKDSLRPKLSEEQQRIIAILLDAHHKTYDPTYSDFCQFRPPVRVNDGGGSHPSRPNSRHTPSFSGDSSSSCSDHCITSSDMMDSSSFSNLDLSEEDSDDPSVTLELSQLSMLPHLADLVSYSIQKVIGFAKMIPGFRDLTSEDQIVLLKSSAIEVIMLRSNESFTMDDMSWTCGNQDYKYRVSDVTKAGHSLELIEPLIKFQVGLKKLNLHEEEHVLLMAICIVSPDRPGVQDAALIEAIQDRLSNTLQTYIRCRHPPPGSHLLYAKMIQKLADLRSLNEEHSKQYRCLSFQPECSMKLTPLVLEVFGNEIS
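The screen uses fluorescence polarization to detect compounds that interfere with recruitment of the SRC2-3 coactivator peptide to VDR; plates are read after 2 h at room temperature.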
Starred values were filed as active, the others as inactive; ? = inconclusive; · = no result shown; ! = not confirmed by another sample; [ ] = another dose, or the depositor's remark. Unless noted, calls come from the whole dose curve; as a rule, active = well fitted curve in the direction sought with a large enough effect; inconclusive = small, poorly fitted or top-dose-only effect, or another doubt; inactive = no such curve, though single readings can be large; an effect the other way counts as inactive or inconclusive.

SMILES	HTT ATP protect	JMJD2E inh	HTT aggregate	FBPA coupling cs	RGS12 GoLoco inh	VDR inh
O=C(c1ccc(Cl)cc1)c1cn(Cc2ccccc2)c2cc3c(cc2c1=O)OCCO3	·	·	·	·	·	2%
O=C(CSc1nc2ncc(Br)cc2[nH]1)Nc1ccccc1-c1ccccc1	·	·	·	-3	·	-14%
Cc1cccc(OCCOc2ccccc2C=C(C#N)C#N)c1	-14%[10 µM]	-16%	?	-2	0%	50µM*
O=C(COc1ccccc1C(=O)N/N=C\c1ccc(O)c(O)c1)N/N=C/c1ccc(O)c(O)c1	-22%	13µM*	-18%	-3	-20%	8%
COc1ccc(NC(=S)NC(NC(=O)c2ccccc2Cl)C(Cl)(Cl)Cl)c([N+](=O)[O-])c1 (centres undefined)	-24%	-11%	0%	2	9%	-11%
Cc1ccc(OCC(=O)NN=C2C3CC4CC(C3)CC2C4)cc1	·	·	·	·	·	-26%
CC(=O)N1c2ccccc2C2(O)N=C(C)SC12 (centres undefined)	0%[10 µM]	-14%	-10%	-9	7.9µM*	?
CCCCNC(=O)CSc1nc2cc3c(cc2c(=O)n1CCCC(=O)NCc1ccc2c(c1)OCO2)OCO3	·	·	·	·	·	-5%
CN1CCN(C(c2ccccn2)c2cc(Cl)c3cccnc3c2O)CC1 (centres undefined)	-124%	25µM*	?	-7	0%	50µM*
Cc1cccnc1NCc1ccc(O)c2ncccc12	-47%	18µM*	-32%	3	0%	-23%
CC(C)(C)OC(=O)C[C@H]1C/C=C\C[C@@H](CC(=O)N(CCO)Cc2ccccc2)C(=O)N[C@H](Cc2ccccc2)COC1=O	·	·	·	·	·	-19%
O=C(Oc1ccccc1)N1CCC[C@@]2(CCN(c3ccccc3)C2)C1	1%	·	·	-2	15%	35µM*
CC(=O)NCc1ccc(S(=O)(=O)N2CCCN(C)CC2)cc1	·	·	·	2	·	?
O=c1ccc2[n+]([O-])c3ccc(O)cc3oc-2c1	9%[10 µM]	?	-17%[9.22 µM]	1	10µM*	11µM*
O=C(O)CCN1C(=O)/C(=C\c2ccncc2)SC1=S	·	?	?	-1	5%	-7%
O=C1c2cccc3c([N+](=O)[O-])ccc(c23)C(=O)N1c1ccc(Cl)cn1	-114%	-11%	?	-14	-7%	-6%
Cc1cc(-c2ccccc2)nc(N/N=C/c2ccccc2F)n1	·	·	·	0	·	20%
CCn1c(CSc2nnc(-c3ccncc3)n2C)nc2cc(C(=O)O)ccc21	0%[10 µM]	?	-20%[9.22 µM]	5	14µM*	?
N=c1nc(-c2ccccc2)n(-c2ccccc2)s1	·	·	·	·	·	13µM*
CN(C)c1ccc(-c2cncnc2-n2ccnc2)cc1	-35%	·	·	-6	-12%	45µM*
Cc1cc(-c2nnc(SCCC(=O)Nc3ccccc3)o2)no1	·	·	·	·	·	-22%
N#Cc1c(N2CCOCC2)nc(N)c2c(N)nc3c(c12)CC(CCl)O3 (centres undefined)	-9%[10 µM]	?	-24%[9.22 µM]	-5	25%	38%
Cc1ccc(Cl)cc1N1CCN(S(=O)(=O)c2ccc3c(c2)CCN3C(=O)C2CCC2)CC1	·	·	·	·	·	-9%
CC[C@H]1[C@@H]2C=C[C@@H]3[C@H]4C/C=C\C(=O)NCCC[C@@H]5NC(=O)C(=C5O)C(=O)CC[C@@H]4C[C@@H]3[C@H]2C[C@H]1C	-184%	·	·	-1	2%	40µM*
Cc1[nH][nH]c(=O)c1C(c1ccc(-c2ccc(Cl)c(Cl)c2)o1)c1c(C)[nH][nH]c1=O	-46%	15%	-18%	-45*	12%	79µM*
Cc1ccc(OCCn2c(Br)nc3c2c(=O)n(C)c(=O)n3C)cc1	23%[10 µM]	-7%	-29%	-50*	3%	0%
O=C(CCNNC(=O)c1ccncc1)NCc1ccccc1	32%	8.9µM*!	-13%	1	9%	0%
